Source: the supplement of paper PMC11150407
In all, about 2,100 compounds went through this assay and about 180 (8.6%) showed an effect of 50% or more. The sample as a whole holds a higher share of strong results than the screen did.

Tested on: MOLM1 and UCSD/AML1 (averaged)
Assay: cell viability relative to DMSO control (POC); higher = less growth inhibition
Details: 1 µM; 72 h
Method: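 Primary viability screen in the 3q26 EVI1-high AML cell lines MOLM1 and UCSD/AML1 (1.5e3 cells/well, 384-well), compounds at 1 uM for 72 h. ATP CellTiter-Glo read-out given as percent of viable cells over DMSO control (POC), averaged over duplicates. DMSO was the negative control and 5 uM etoposide the positive control. This mapping covers the MicroSource Spectrum and Selleck anticancer libraries (drug names).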

Compound | cell viability [%]
COC(=O)[C@@]1(C)CCC[C@]2(C)c3ccc(O)c(C(C)C)c3CCC12 (stereo partly drawn) | 109
COC(=O)c1cc(O)c(=O)c2c(O)c(O)ccc2c1 | 109
Cc1cnc(-c2cnc(NCCNc3ccc(C#N)cn3)nc2-c2ccc(Cl)cc2Cl)[nH]1 | 133
Cc1cc(=O)oc2c(O)c(O)ccc12 | 93.6
C=C1CCC(C2CC(=O)OC2=O)C(=O)CCC2C1CC2(C)C (stereo not drawn) | 104
FC(F)c1nc2ccccc2n1-c1nc(N2CCOCC2)nc(N2CCOCC2)n1 | 26.8
CCOC(=O)c1c(C)cc(O)c(C=O)c1O | 98.9
CC(=O)/C(=C\c1ccccc1)CC(=O)O | 118
COC(=O)C[C@H]1C(C)(C)C(=O)[C@@H]2CC3=C(CC[C@]4(C)C3=CC(=O)O[C@H]4c3ccoc3)[C@@]1(C)C2=O | 93.4
CN1CCN(c2cccc(Nc3nc4c(-c5ccc(S(C)(=O)=O)cc5)cccn4n3)c2)CC1 | 33.3
CC1=CC2C(CC1=O)C(C)=CCC2C(C)C (stereo not drawn) | 92.7
COc1ccc(-c2cc(=O)c3c(OC)c(OC)c(OC)c(OC)c3o2)cc1 | 89.9
CC(=O)/N=c1/sc(S(N)(=O)=O)nn1C | 112
CSCC[C@H](NC=O)C(=O)N[C@@H](Cc1ccccc1)C(=O)O | 105
CC(=O)O[C@@H]1CC[C@@]2(C)C(C[C@@H](OC(C)=O)[C@@]3(C)C4=CC(=O)O[C@@H](c5ccoc5)[C@]4(C)CCC23)C1(C)C (stereo partly drawn) [3alpha-ACETOXYDIHYDRODEOXYGEDUNIN] | 82
Nc1ccc(C(=O)Nc2cccc(-c3nc(N4CCOCC4)c4oc5ncccc5c4n3)c2)cn1 | 52.7
O=c1cc(N2CCOCC2)oc2c(-c3ccccc3)cccc12 | 73.8
Oc1cccc(-c2nc(N3CCOCC3)c3oc4ncccc4c3n2)c1 | 25.7
OC[C@H]1O[C@@H](OCCc2ccc(O)cc2)[C@H](O)[C@@H](O)[C@@H]1O | 107
CC(=O)O[C@H]1CC[C@]2(C)C3=C(CC[C@H]2C1(C)C)[C@]1(C)CC[C@H]([C@H](C)CCC=C(C)C)[C@@]1(C)CC3 | 94.1
CCn1c(-c2nonc2N)nc2c(C#CC(C)(C)O)ncc(OC[C@H]3CCCNC3)c21 | 54
CCCCC[C@H](CC(=O)O)C(=O)O | 111

Compound | cell viability [%]
C[N+](C)(C)CCCCCC[N+](C)(C)C | 114
CCCCCCCCCCCCCCCC[N+](C)(C)C | 43.7
CCCCCCCCCCCCCCCCCCCCCCO | 101
COc1cc(OC)c(-c2c(OC)cc(OC)cc2OC)c(OC)c1 | 104
CC1CCC2(OC1)OC1CC3C4CCC5C[C@@H](O)CCC5(C)C4=CCC3(C)C1[C@@H]2C (stereo partly drawn) [3beta-HYDROXYISOALLOSPIROST-9(11)-ENE] | 91.8
CC(=O)Nc1cccc(-n2c(=O)n(C3CC3)c(=O)c3c(Nc4ccc(I)cc4F)n(C)c(=O)c(C)c32)c1 | 27.3
CC(=O)Oc1cc(C)c2c(c1C(OC(C)=O)OC(C)=O)Oc1c(c(C)c(OC(C)=O)c3c1C(OC(C)=O)OC3=O)OC2=O (stereo not drawn) | 97.6
CC(=O)O[C@H]1C[C@@H](OC(C)=O)C(C)(C)C2CC(=O)[C@]3(C)C(CC[C@@]4(C)[C@H](c5ccoc5)OC(=O)[C@H]5O[C@]543)[C@]21C (stereo partly drawn) | 97.1
CC(=O)Oc1cc(OC(C)=O)c2c(c1)O[C@H](c1ccc(OC(C)=O)c(OC(C)=O)c1)[C@@H](OC(C)=O)C2 | 96.7
COc1ccc(-c2cc(=O)c3c(O)cc(O)cc3o2)cc1O | 83
COc1cc(N2CCC(N3CCN(C)CC3)CC2)ccc1Nc1ncc(Cl)c(Nc2ccccc2S(=O)(=O)C(C)C)n1 | 30.7
C=CC(=O)Nc1cccc(Oc2nc(Nc3ccc(N4CCN(C)CC4)cc3OC)ncc2Cl)c1 | 86.3
COc1ccc(-c2oc3c(CC=C(C)C)c(O[C@@H]4O[C@H](CO)[C@@H](O)[C@H](O)[C@H]4O)cc(O)c3c(=O)c2O[C@@H]2O[C@@H](C)[C@H](O)[C@@H](O)[C@H]2O)cc1 | 83
CC(=O)O[C@H]1CC[C@@]2(C)[C@@H](CC[C@@H]3[C@@H]2CC(=O)[C@]2(C)[C@@H]4[C@H](C[C@@H]32)O[C@]2(CC[C@@H](C)CO2)[C@H]4C)C1 | 88.1
CC[C@@H]1C(=O)N(C)c2cnc(Nc3ccc(C(=O)N[C@H]4CC[C@H](N5CCN(CC6CC6)CC5)CC4)cc3OC)nc2N1C(C)C [BI6727 (Volasertib)] | 14.5
COc1cc(OC2CCN(C)CC2)ccc1Nc1ncc2c(n1)n(C1CCCC1)c(=O)n2C | 70.8
CC[C@@H]1C(=O)N(C)c2cnc(Nc3ccc(C(=O)NC4CCN(C)CC4)cc3OC)nc2N1C1CCCC1 | 13.2
CCOC(=O)CCCCCCCCCCCCC1C=CCC1 (stereo not drawn) | 103
CN1CCN(C(c2ccccc2)c2ccccc2)CC1 | 102
COC(=O)C1=CO[C@@H](O[C@@H]2O[C@H](CO)[C@@H](O)[C@H](O)[C@H]2O)[C@@H]2[C@@H](C)[C@@H](O)C[C@H]12 | 94.9
CC1(C)CCC[C@]2(C)[C@@H]3[C@H]1[C@@H](O)[C@@]2(C)C[C@H]3O | 92
